Source: PubChem BioAssay
PfHsp40 rescue: rescue of PfHsp40-mediated yeast toxicity. S. cerevisiae expressing PfHsp40, growth rescue, ATP luminescence. growth rescue, % at 12.5 µM. 340,000 compounds, 0.68% hits; in the data active means growth rescue above about 28%, passing the limit was not always enough;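 further: yeast W303a lacking pdr1 and pdr3 grown in galactose medium; growth measured after three days at 30 °C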
Sa RN4220 lethal: S. aureus RN4220 growth inhibition | OD600, 16 h | 330,000 compounds, 0.33% hits | inhibition, % (test concentration not listed) | AID 1259311; in the data active means inhibition above about 85%;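 further: plate controls were untreated cells for no effect and reference antibiotic for full effect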
ugtP null kill: growth inhibition of S. aureus ugtP deletion strain; S. aureus RN4220 ugtP deletion, OD600 growth, 16 h; growth inhibition, % (concentration not given with the values); 330,000 compounds, 0.54% hits; in the data active means growth inhibition above about 68%;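 further: plate controls were untreated wells for no effect and antibiotic for full effect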
Vc quorum ag-1: inducers of Vibrio cholerae quorum light production without autoinducers. 350,000 compounds, 0.16% hits. activation, % at 18.7 µM. V. cholerae BH1578 lux reporter, luminescence, 6 h; in the data active means activation mostly above about 9.7%, no sharp cut-off
Mtb hypoxia inh: inhibitors of hypoxia-regulated fluorescent reporter in Mycobacterium tuberculosis; fluorescence inhibition, % (concentration not given with the values); 300,000 compounds, 0.1% hits; M. tuberculosis hypoxia-regulated fluorescent reporter, fluorescence; AID 1159583; in the data active means fluorescence inhibition mostly above about 23%, no sharp cut-off; inactive means mostly below about 17%
CCHF vOTU inh: blocks the CCHF virus ovarian tumor domain protease | inhibition, % at 11.5 µM | 370,000 compounds, 0.55% hits | CCHFV vOTU protease, Pep-AMC fluorescence; in the data active means inhibition above about 30%; further: 0% = vehicle wells with enzyme and 100% = no enzyme wells
Vc quorum ag-2: induces V. cholerae light production without autoinducers; V. cholerae BH1578 lux reporter, luminescence, 6 h; activation, % at 50 µM; shares compounds with Vc quorum ag-1; AID 602243; 620 tested, under 10 active; call rule not given here
HeLa tox: HeLa cell viability loss at 24 h; activity change, negative = cytotoxicity, % at 35 µM; shares compounds with Vc quorum ag-1; AID 624140; CellTiter-Glo ATP luminescence; 25 tested, under 10 active;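 active means signal drop with fitted half-maximal concentration at or below twice the highest valid dose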
* = called active by the depositor; i = inactive; · = no result shown; + = active, no number. Most compounds without a hit are left out; they make up all but 1.7% or so of the library.

SMILES	PfHsp40 rescue	Sa RN4220 lethal	ugtP null kill	Vc quorum ag-1	Mtb hypoxia inh	CCHF vOTU inh	Vc quorum ag-2	others
COc1cc(OC)c(OC)cc1CNC(C)C(O)c1ccccc1 (stereo not given)	-0.8	0.7	-3.8	18.4	-12.1	-4.2	0.0
CCCS(=O)(=O)N1CCCC(C(=O)NCCCN(C)c2ccccc2)C1 (stereo not given)	1.8	-17.0	1.2	16.7*	12.3	9.1	-0.2
CCNC(=S)NN=Cc1ccc(F)cc1	·	2.1	2.3	·	1.8	·	·
CC(=O)Oc1c(C)c(=O)n(C)c2ccccc12	-2.5	0.2	-1.0	-0.5	-3.5	9.8	·
CCCS(=O)(=O)N1CCCC(C(=O)NCc2ccc(C)cc2)C1 (stereo not given)	-0.9	-11.0	0.4	12.5	4.8	-2.1	0.0
O=C(/C=C/c1ccc(OCCCF)cc1)NCc1ccc(Cl)cc1	0.7	0.7	-8.6	39.3*	·	3.2	5.1
CC(=NNC(=O)c1cccc2ccccc12)c1cccs1	·	1.9	0.7	·	-6.0	·	·
CCCc1c(-c2cccc(F)c2)ncn1CCc1ccccc1OC	·	·	·	·	·	19.9	·
Cc1c(CCOC(=O)c2ccc(Cl)cc2Cl)sc[n+]1CC(=O)c1ccc(Br)cc1	0.1	51.9	-19.0	-1.8	5.6	15.9	·
O=C(O)CCCN1C(=O)/C(=C\c2ccco2)SC1=S	0.4	4.5	-1.6	-0.6	10.3	1.7	·
COc1ccccc1NC(=O)Cc1ccc(-c2ccccc2)cc1	10.9	12.7	12.4	+	10.0	-5.3	i
Cc1ccc2[nH]c(=O)c(CN(CC3CCCO3)S(=O)(=O)c3c(C)ccc4nsnc34)cc2c1 (stereo not given)	0.3	5.4	-4.2	2.7	-2.1	-11.3	·
CC[N+]1(C)CCC(=C2c3ccccc3CC(=O)c3sccc32)CC1 (stereo not given)	1.1	1.2	-1.5	-0.2	-6.2	-7.5	·
CCCOc1ccc(-c2nc(OC)c3ccccc3n2)cc1	0.0	-4.3	21.5	25.0*	·	8.9	0.1
COC(=O)c1ccccc1NC(=O)Cn1cc2c(n1)CCC(C)C2 (stereo not given)	0.9	1.5	3.1	30.2*	·	4.7	28.0
CN(C)C(=O)CCSc1nnc(-c2ccco2)o1	-0.8	2.6	3.3	101.4*	13.2	-2.0	882.7
CCOC(=O)C1=C(C)N=C2SCCC(=O)N2C1c1cc(Br)ccc1OC (stereo not given)	0.3	-1.6	-3.3	12.5	-4.9	1.5	0.1
C=CCN1C(=O)/C(=C/c2ccc(O)c(OC)c2)SC1=Nc1nccs1	·	-6.3	-16.8	·	-12.9	·	·
Cc1ccc(CC(=O)NC2CCCC2)cc1	·	·	·	·	·	·	·	HeLa tox=-4.6
CN(CC(=O)Nc1c(Cl)cccc1Cl)C(=O)c1n[nH]c2ccccc12	0.3	4.6	1.6	19.3	1.2	-7.0	0.1
CC(C)c1ccc(CNc2nnnn2C)cc1	0.1	1.1	0.0	·	-8.9	9.6	i
NC(=O)c1cc(Br)cc(C2CCCCC2)c1O	12.7	-5.0	31.3	·	-7.3	-6.8	i
Cc1[nH]n2c(=O)cc(C(C)C)nc2c1-c1ccccc1	1.9	-3.1	-4.6	i	1.9	9.8	·
O=C(CON=Cc1ccccc1O)NNC(=O)c1ccccc1Cl	·	-0.8	4.3	·	·	·	·
O=C(COc1ccccc1)NCC(=O)NN=Cc1cc(Br)ccc1OCc1ccccc1	·	-3.1	-5.8	·	12.7	·	·
SMILES	PfHsp40 rescue	Sa RN4220 lethal	ugtP null kill	Vc quorum ag-1	Mtb hypoxia inh	CCHF vOTU inh	Vc quorum ag-2	others
COCCCN1C(=O)C(=O)C(=C(O)c2ccc(OC(C)C)cc2)C1c1ccc(O)c(OC)c1 (stereo not given)	·	4.1	-0.1	·	9.4	·	·
ClC1(Cl)CC1Cn1c(C2CC2)nc2ccccc21 (stereo not given)	0.7	-4.9	-7.5	3.1	0.5	-2.6	·
COc1ccccc1NC(=O)COC(=O)c1cc2c(s1)CCC2	-0.7	6.4	4.3	·	2.0	7.8	i	HeLa tox=4.5
CC(C#N)On1c(SC(C)C#N)nc2ccccc2c1=O (stereo not given)	-1.6	0.8	4.2	12.5	2.3	4.5	1.3
COc1ccc(OC)c(NC(=O)COC(=O)c2cc3c(s2)CCC3)c1	0.3	6.4	-11.2	21.9	-0.7	-3.5	2.1
COc1cccc(CN(C)C(=O)CSC(C)C(=O)Nc2cc(C)on2)c1OC (stereo not given)	-0.6	1.1	-3.4	1.8	1.5	-3.5	0.0
O=C(c1c(O)c2ccccc2oc1=O)C1CCCCC1	0.3	48.4	22.3	i	-3.1	-1.0	·
Cc1ccc(S(=O)(=O)N(C)c2ccc(OCC(=O)N3CCCCC3)cc2)cc1	0.5	4.7	-4.0	12.5	9.8	3.2	1.6
O=c1c2cc(N3CCOCC3)ccc2[nH]c(=S)n1CC1CCCO1 (stereo not given)	1.1	2.4	-2.1	12.5	2.6	1.0	-0.1
Cc1cccc(C(=O)Oc2ccc(C=NNC(=O)c3ccccc3O)cc2)c1	·	4.9	5.3	·	6.5	·	·
Cc1ccc(C(=O)OCC(=O)NC2CCCC2)cc1C	1.3	1.3	12.8	+	11.2	-18.0	i
COc1cc(SC)ccc1C(=O)OCC(=O)NC1CCCC1	-0.3	1.9	12.4	741.4*	7.0	16.3	i
O=C(Nc1ccc(S(=O)(=O)Nc2ncccn2)cc1)C1CC(=O)N(c2ccccc2)C1 (stereo not given)	-0.4	3.8	4.6	14.3	11.7	9.5	2.6
CNC(=O)N(O)C1N(N=Cc2cc(Br)ccc2O)C(=S)SC1(C)C (stereo not given)	·	8.8	18.5	·	1.0	·	·
O=c1cc(CSc2ccccn2)c2ccccc2[nH]1	0.5	30.5	-5.8	26.7*	·	4.8	0.6
COCCCNC(=O)c1ccc2c(=O)n(C3CCCC3)c(=S)[nH]c2c1	0.5	0.6	0.1	6.6	4.4	-0.1	0.0
CCCCOCC(O)CN1CCN(C(C)=O)CC1 (stereo not given)	0.0	2.0	-6.5	12.5	4.3	-7.0	2.0
CCCCNC(=O)CN(c1cccc(Br)c1)S(C)(=O)=O	-2.3	-5.1	-2.8	32.1*	·	4.5	0.1
CC(=O)C(CC(=O)N1CCCc2ccccc21)C(=O)Nc1ccc(F)cc1 (stereo not given)	-0.1	2.9	7.4	14.3	·	-2.9	-0.1
CC(=O)Nc1ccc(Nc2nc(C)nc3c2oc2ccccc23)cc1	2.0	-1.7	-14.2	16.7*	13.0	10.8	11.9
